Compound activity: PubChem BioAssay, several laboratories
PfHsp40 yeast: restores yeast growth despite PfHsp40 toxicity; S. cerevisiae expressing PfHsp40, growth rescue, ATP luminescence; growth rescue, % at 12.5 µM; hit rate 0.68% among 340,000; in the data active = growth rescue above about 28%, passing the limit was not always enough;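 note: yeast W303a lacking pdr1 and pdr3 grown in galactose medium; growth measured after three days at 30 °C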
MazEF act: activators of E. coli MazEF toxin-antitoxin RNase; FAM/BHQ RNA-DNA oligo cleavage fluorescence, 5 h; AID 504720; hit rate 0.32% among 350,000; activation, % at 20 µM; in the data active = activation above about 50%
Target sequence (P0AE70 whole entry, looked up): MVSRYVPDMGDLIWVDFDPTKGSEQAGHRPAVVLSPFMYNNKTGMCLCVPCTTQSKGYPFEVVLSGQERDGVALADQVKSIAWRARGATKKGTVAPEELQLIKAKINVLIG
SSB-PriA inh: blocks PriA binding to SSB C-terminal tail. AlphaScreen SSBct-PriA binding, biotinylated peptide. inhibition, % at 33 µM. hit rate 0.6% among 430,000. AID 1272365; in the data active = inhibition mostly above about 37%, no sharp cut-off; inactive = mostly below about 20%;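 note: plate controls were negative control peptide for no effect and reference peptide for full effect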
PrP UTR inh: inhibition of PrP 5' UTR reporter expression. cell-based PrP 5' UTR mRNA reporter, plate reader. inhibition, % (no concentration beside the values). hit rate 0.35% among 340,000. AID 488862; in the data active = inhibition above about 52%; note: 0 = median of the neutral control wells
PrPC TRFRET: inhibitors of human cell surface prion protein PrPC | inhibition, % at 13.8 µM | AID 720596 | P04156 | TR-FRET read-out | hit rate 0.43% among 370,000; in the data active = inhibition above about 24%; note: 0% = median of the test wells and 100% = reference compound wells
Active calls of the source: *; . = no result shown; + = active, no number; ! = a repeat was not active. This is a sample that favours compounds with a hit; in the whole collection about 1.8% have one here.

SMILES | PfHsp40 yeast | MazEF act | SSB-PriA inh | PrP UTR inh | PrPC TRFRET
CCOC(=O)CSc1nnc(-c2ccc(NS(=O)(=O)c3ccc(C)cc3)cc2)o1 | 0 | -1 | -15 | -1 | -3
CCOC(=O)c1c(NC(=O)Nc2ccc(C)cc2)sc2c1CCN(C)C2 | -1 | 50* | 5 | -20 | 0
O=S(=O)(NCCn1ccnc1-c1ncccn1)c1ccc2c(c1)CCCC2 | . | . | 96* | . | .
CCOC(=O)c1sc(NC(=S)NC(=O)c2ccccc2)c(C(=O)OCC)c1C | -1 | 9 | 82*! | -5 | 0
O=C(CN1C(=O)CCC1=O)Nc1nc(-c2ccccn2)cs1 | 1 | -16 | 51* | -30 | 6
CCCCN1C=C(C(=O)c2ccccc2)C(=O)CC1 | -2 | 2 | 10 | 4 | -1
COc1ccc(N2C(=O)CC(SCc3ccc(Cl)cc3)C2=O)cc1 (stereo not given) | 70* | 12 | -25 | -24 | -5
Cc1onc(-c2ccccc2Cl)c1C(=O)N1CCN(Cc2nc(C3CC3)cs2)CC1 | . | . | -2 | . | .
COc1ccc(Cc2nnc(SCC(=O)N3CCCCC3)o2)cc1 | -1 | -20 | 53* | -7 | 1
COc1ccc(Cl)cc1NC(=O)CSc1nccn1Cc1ccc2c(c1)OCO2 | . | . | 45* | . | .
Cc1ccc(NC(=O)C(C)OC(=O)COc2cccc(C(F)(F)F)c2)cc1S(=O)(=O)N1CCOCC1 (stereo not given) | 0 | 5 | -4 | 5 | -1
Cc1ccc(C)c(NS(=O)(=O)c2c(C)nn(C)c2C)c1 | -1 | 0 | -12 | -11 | 8
Cc1nc(SC(C)C(=O)Nc2cccc(C(F)(F)F)c2)c2c(C)c(C(=O)O)sc2n1 (stereo not given) | 49* | -16 | -11 | -9 | -3
c1cnn(-c2ccc(N3CCNCC3)nn2)c1 | . | . | 3 | . | .
CCN(CC)c1ccc(CN(C(=O)c2ccco2)C2CCS(=O)(=O)C2)cc1 (stereo not given) | 1 | -4 | 1 | -16 | .
COc1cccc(/C=C/C(=O)OCC(=O)NC2CCCC2)c1 | . | 2 | . | . | -7
CC(/C=N/n1c(COc2ccccc2)n[nH]c1=S)=C\c1ccccc1 | 67* | -1 | . | -9 | -1
OCC1=C[C@@H](O)C2C=CO[C@@H](O[C@@H]3O[C@H](CO)[C@@H](O)[C@H](O)[C@H]3O)C12 (stereo not given in full) | -1 | 9 | 5 | -20 | -2
O=C(CN1C(=O)CCOc2ccccc21)Nc1nc(-c2ccccn2)cs1 | . | . | 93* | . | .
Cc1cccc(CS(=O)(=O)c2nnc([C@H](Cc3ccccc3)NC(=O)OC(C)(C)C)o2)c1 | 373* | -27 | 7 | . | .
CCOc1ccc(NC(=O)CSc2nc3ccsc3c(=O)n2CCCCC(=O)O)cc1 | . | -2 | . | . | -4
CCCCOC(=O)Cn1c2ccc(OC)cc2c2nc3ccccc3nc21 | 1 | 215* | -6 | -18 | -4
CN(C)c1ccc(/C(=N\O)C(F)(F)F)cc1 | 0 | 0 | . | -3 | 1
COc1ccccc1N1C(=O)S/C(=C\c2cc(C)n(C)c2C)C1=O | 0 | + | 12 | -15 | -11
CN1CCN(C(CNC(=O)NC(C)(C)C)c2ccc3c(c2)CCCN3C)CC1 (stereo not given) | . | . | 5 | . | .
SMILES | PfHsp40 yeast | MazEF act | SSB-PriA inh | PrP UTR inh | PrPC TRFRET
CC(C)(C)c1cc(-c2nc(N)nc(N)n2)c(O)c(C(C)(C)C)c1 | 225* | 5 | 4 | -11 | 0
Cc1c(C(=O)NCCCn2ccc3cccnc32)cnn1-c1ccccc1 | . | . | -5 | . | .
O=c1c2cn[nH]c2[nH]c(=S)n1-c1ccccc1 | 0 | 18 | -2 | -8 | -3
COc1ccc(Nc2cccc3ccccc23)cc1 | 1 | 20 | 50* | -43 | 2
COc1cc2sc(-c3ccccc3OC)c(-c3ccc(OCCN4CCCCC4)cc3)c2cc1OC | -3 | 5 | 46* | -10 | -15
Cc1cc2oc(=O)cc(COC(=O)Cn3cnnn3)c2cc1C(C)C | 0 | 7 | -5 | 6 | 11
O=C(Cn1cnc2ccccc2c1=O)c1cccs1 | 41* | -11 | -6 | -15 | -3
CC(=NNC(=S)Nc1cccc(C)c1)c1ccccn1 | 116* | -12 | 35 | 52 | 12
CCCCC(=O)Nc1nc(-c2ccccn2)cs1 | . | . | 50* | . | .
CC(C)(C)OC(=O)NCC(=O)Oc1cc2oc(=O)cc(-c3ccccc3)c2cc1Cl | 23 | -4 | -16 | -6 | -10
O=C1C(F)=CC(COC(c2ccccc2)(c2ccccc2)c2ccccc2)OC1n1cc(F)c(=O)[nH]c1=O (stereo not given) | 154* | 5 | -3 | -15 | 9
COc1ccc(NC(=O)CS(=O)(=O)c2ccc(C)cc2)c(OC)c1 | 0 | 4 | -8 | -11 | 4
CCCOc1ccc2ccccc2c1/C=C1\SC(=O)NC1=O | 504* | -5 | -4 | -20 | -7
C[C@@H]1COC(=O)[C@@H](Cc2ccc(F)cc2)C/C=C\C[C@@H](CC(=O)N(CCO)Cc2ccccc2)C(=O)N1 | 0 | -1 | -7 | -26 | -1
CC(C)(C)c1cc[n+](/C(C(=S)Nc2ccccc2F)=C(/[O-])c2ccc3c(c2)OCCO3)cc1 | -1 | 5 | . | -25 | -1
Cc1ccc(OCC(=O)N/N=C2\CC(=O)CC(C)(C)C2)c(Br)c1 | -1 | -3 | . | -69 | -3
Cc1ccc(C(=O)NCc2ccccc2CN2CCCC2)cc1S(=O)(=O)N1CCOCC1 | -1 | 1 | 4 | -7 | -14
COc1ccc(NC(=O)CN(C)S(=O)(=O)c2ccc(Cl)cc2)c([N+](=O)[O-])c1 | -1 | 14 | -13 | . | .
C=C(C)COc1ccc(-c2[nH]ncc2-c2ccc(OC)cc2)c(O)c1 | 92* | -5 | 6 | -7 | 10
COCCc1nnc(NC(=O)C(C)C)s1 | 0 | 8 | -9 | -5 | 2
NNc1nc2ccccc2[nH]c1=O | . | . | 38* | . | .
CN(C)c1cccc(C(=O)N2CCC(CSCc3ccco3)CC2)c1 | . | . | 29* | . | .
CCCCOc1ccc(C(=O)Nc2ccc(S(=O)(=O)Nc3cc(C)on3)cc2)cc1OC | -1 | 56* | -4 | -3 | 5
O=C(c1ccc(-n2cccc2)cc1)N1CCN(Cc2ccccc2)CC1 | -1 | 3 | 5 | -20 | 3
CSc1ccc(C2C(C(=O)c3ccco3)=C(O)C(=O)N2c2nnc(SC)s2)cc1 (stereo not given) | -1 | 187* | -7 | -16 | 3
CCc1cccc2sc(N(CCCN3CCOCC3)C(=O)c3ccc4c(c3)OCCO4)nc12 | . | . | 28* | . | .
COc1ccc(NC(=O)c2sc3nc(-c4cccnc4)ccc3c2N)cc1OC | 2 | + | 7 | -5 | -10
O=C(NCCC1=CCCCC1)C1CCCN(S(=O)(=O)c2ccccc2)C1 (stereo not given) | 0 | 8 | -14 | -10 | 5
Cc1cc(S(=O)(=O)NCCCn2ccnc2)c(C)cc1Cl | -2 | 6 | -8 | -35 | 7
O=C(Nc1nc(-c2ccccn2)cs1)c1ccc2c(c1)CCCC2 | . | . | 54 | . | .
